The panel holds about 79,000 compounds, 15% with a hit somewhere; the sample as a whole holds those more often. Unmarked numbers belong to inactive results. Active and inactive are the calls of the source. Rule as the data show it: active = growth inhibition above about 70%; inactive = the rest.
Columns and labels:
[1] = NCI Yeast Anticancer Drug Screen. Data for the rad50 strain (AID 155);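 also: 0% = growth of vehicle-only cultures of the same strain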; settings: S. cerevisiae rad50 strain growth inhibition, hits give high values
Method in brief: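 Compounds were tested on a yeast strain with an engineered DNA damage repair alteration; the reported value is growth inhibition normalised to vehicle treatment.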

[2] = NCI Yeast Anticancer Drug Screen. Data for the mec2-1 strain (AID 157); settings: S. cerevisiae mec2-1 strain, hits give high values
Method in brief: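 Using mec2-1 yeast: add compound, measure growth, express inhibition versus vehicle-treated cultures.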

[3] = NCI Yeast Anticancer Drug Screen. Data for the sgs1 mgt1 strain (AID 161);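 also: 0% = growth of cultures given vehicle only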; settings: S. cerevisiae sgs1 mgt1 strain, hits give high values
Method in brief: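 Compounds are added to genetically altered yeast, and growth is compared with cultures given vehicle alone to give percent inhibition.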

[4] = NCI Yeast Anticancer Drug Screen. Data for the cln2 rad14 strain (AID 165);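 also: 0% = growth equal to vehicle treated cultures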; settings: S. cerevisiae cln2 rad14 strain, hits give high values
Method in brief: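 Yeast strain cln2 rad14, bearing defects in cell cycle control and DNA repair, serves as the test system; values reflect growth inhibition compared with vehicle.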

[5] = NCI Yeast Anticancer Drug Screen. Data for the bub3 strain (AID 167); settings: S. cerevisiae bub3 mutant strain, hits give high values
Method in brief: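 Growth of a checkpoint-deficient yeast mutant is measured after compound exposure. Values represent inhibition relative to vehicle.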

[6] = NCI Yeast Anticancer Drug Screen. Data for the mlh1 rad18 strain (AID 175); settings: S. cerevisiae mlh1 rad18 strain growth inhibition, hits give high values
Method in brief: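 Steps: expose repair-defective yeast to compound; measure growth; express inhibition against vehicle-treated controls.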

[7] = at 5.0 µM (retest, dose inferred, filed as 0.5)
[8] = at 50.0 µM (retest, dose inferred, filed as 5.0)

Structure (SMILES)	growth inhibition [1, 7]	growth inhibition [1, 8]	growth inhibition ([1]; at 50.0 µM)	growth inhibition [2, 7]	growth inhibition [2, 8]	growth inhibition ([2]; at 50.0 µM)	growth inhibition [3, 7]	growth inhibition [3, 8]	growth inhibition ([3]; at 50.0 µM)	growth inhibition [4, 7]	growth inhibition [4, 8]	growth inhibition ([4]; at 50.0 µM)	growth inhibition [5, 7]	growth inhibition [5, 8]	growth inhibition ([5]; at 50.0 µM)	growth inhibition [6, 7]	growth inhibition [6, 8]	growth inhibition ([6]; at 50.0 µM)
Cc1cnc(Sc2c([N+](=O)[O-])ncn2C)nc1	3%	8%	71.8% (active)	6%	7%	98.2% (active)	3%	9%	63.7%	0%	7%	41.5%	1%	4%	99.5% (active)	-1%	3%	80.1% (active)
Fc1cccc(C2SCc3nc4ccccc4n32)c1F (centres undefined)	-4%	2%	63.3%	-5%	23%	54.8%	-3%	28%	76.2% (active)	-12%	-7%	40.2%	-5%	14%	73.3% (active)	-8%	7%	92% (active)
COC(=O)C(=O)CC(=O)c1cccc(Cl)c1	16%	99% (active)	74.5% (active)	18%	100% (active)	77% (active)	18%	99% (active)	64.2%	6%	99% (active)	21.8%	13%	99% (active)	82.7% (active)	12%	99% (active)	74.7% (active)
CCCC1c2ccc(O)cc2CC1c1ccc(O)cc1 (centres undefined)	-1%	99% (active)	99.2% (active)	-4%	99% (active)	99.4% (active)	-3%	99% (active)	99.5% (active)	11%	99% (active)	52.4%	-1%	99% (active)	98.7% (active)	1%	99% (active)	98.5% (active)
COc1ccc(-c2c3ccccc3[n+](-c3ccccc3)c3ccccc23)cc1	98% (active)	99% (active)	99.6% (active)	99% (active)	100% (active)	99.5% (active)	99% (active)	100% (active)	99.5% (active)	96% (active)	99% (active)	99.2% (active)	99% (active)	99% (active)	99.2% (active)	99% (active)	99% (active)	99.3% (active)
COc1ccc2c(c1)CCc1c(-c3noc4c3CCc3cc(OC)ccc3-4)noc1-2	-7%	-15%	9.65%	5%	19%	19%	4%	-2%	-0.9%	11%	9%	53.5%	-2%	2%	-7.75%	-2%	10%	54.2%
c1ccc2c(c1)nc1cc(NC3CCCCC3)c(=NC3CCCCC3)cc-1n2C1CCCCC1	8%	4%	44.5%	0%	5%	37.6%	-7%	2%	42.8%	-1%	-13%	23.3%	-3%	16%	39.8%	0%	-49%	16.6%
Cc1nc(N)sc1N=Nc1ccc(Cl)cc1	-16%	55%	78% (active)	7%	62%	50%	-5%	62%	57.2%	5%	24%	66.7%	10%	52%	81.8% (active)	21%	77% (active)	84.5% (active)
O=C(COC(=O)c1ccc(O)cc1)c1ccc(-c2ccccc2)cc1	-16%	-13%	21.7%	-4%	11%	25.4%	-1%	12%	19.9%	22%	-45%	28.1%	6%	-20%	17.6%	-5%	24%	19.9%
ClCc1nc2ccccc2c2ccccc12	15%	50%	73.8% (active)	22%	26%	20.8%	7%	21%	55.9%	10%	13%	-28.2%	20%	67%	61.1%	12%	43%	83.5% (active)
CC1=NOC(=O)/C1=C/C=C/c1ccccc1	-7%	47%	87.1% (active)	3%	79% (active)	86.3% (active)	9%	89% (active)	90.3% (active)	22%	28%	40.1%	-23%	66%	60.8%	2%	80% (active)	79.2% (active)
CCCCCCCCCCCCSC1=C(N)C(=O)c2ccccc2C1=O	3%	2%	8.35%	0%	3%	11.1%	8%	-5%	-9.05%	-3%	0%	32.3%	-1%	-1%	11.3%	0%	5%	53%
COc1cccc(NC(=S)NC2CC(C)CC(C)(C)C2)c1 (centres undefined)	24%	94% (active)	86.5% (active)	-11%	85% (active)	89.3% (active)	-1%	94% (active)	89.8% (active)	30%	90% (active)	86.2% (active)	8%	93% (active)	89.2% (active)	-7%	93% (active)	84.8% (active)
